# An excerpt weighted towards active compounds, which were near 3.4% of everything screened.
# miR122 inh: miR-122 Renilla sensor signal increase in Huh7, primary screen, miR-122 inhibitor project, cell-based, single point, plate reader. Huh7 miR-122 Renilla luciferase sensor, 48 h; neutral wells = 0, positive control = 100. activation (reporter increase), % at 12.5 µM. actives 0.3% (n = 340,000);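 active = mean replicate activation score at least 90 and every replicate individually at or above 90; inconclusive = only one of the two criteria met; inactive = neither criterion met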;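 note: higher luciferase means less miR-122 activity so hits act as miR-122 inhibitors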
# MITF TRPM1 HTS: activators of MITF-driven TRPM1 promoter reporter, primary screen, cell-based, SK-MEL-5, luciferase, single point; SK-MEL-5 TRPM1-promoter luciferase, 24 h; % of positive control, neutral wells = 0; activation, % at 12.5 µM; actives 0.75% (n = 300,000); AID 588334, 2011;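 active = mean activation of at least 80% with every replicate also reaching 80%; inconclusive = mean reaches 80% but some replicate falls short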;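 note: 0% = neutral control wells and 100% = parthenolide positive control wells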
# HIV Env fusion: inhibitors of HIV-1 Env-driven cell-cell fusion, primary screen, HeLa-JRFL effector, CEM21 target cells, luciferase; inhibition, % at 12.3 µM; actives 1.1% (n = 360,000);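 active = mean replicate inhibition score of at least 50 and every replicate individually at or above 50; inconclusive = only one of the two criteria met; inactive = mean below 50 and not all replicates reaching 50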;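 note: 0% = plate neutral controls and 100% = maraviroc near 300 nM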
# esBAF inh: Bmi1 luciferase reporter increase in mESCs, primary screen, esBAF inhibitor project, mouse ES cells, Bmi1 luciferase knock-in, single point | 24 h; 100% = twice the neutral-well signal | reporter increase, % at 12.5 µM | actives 2% (n = 350,000) | AID 602393, 2012; in the data active = activation above about 40%; inconclusive = no clear call, values can overlap the other calls;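 note: 0% = median of the plate's neutral control wells and 100% = double that signal; a rise in the Bmi1 reporter signal indicates esBAF inhibition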
# Wnt act: Wnt/beta-catenin pathway activators, primary screen, cell-based, plate reader, single point; actives 1.2% (n = 300,000); activation, % at 9.35 µM; Wnt/beta-catenin reporter cell assay, activator; AID 743398, 2014; in the data active = activation above about 30%, passing the limit was not always enough; inconclusive = no clear call, values can overlap the other calls;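 note: 0% = neutral control wells and 100% = positive control wells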
# The depositor's hits bear a star; u = inconclusive; x = not tested or not shown; [ ] = another dose, or the depositor's remark.
SMILES,miR122 inh,MITF TRPM1 HTS,HIV Env fusion,esBAF inh,Wnt act
CCS(=O)(=O)Nc1ccc2c(c1)C(=O)N(C)[C@@H]1CC[C@@H](CC(=O)NCc3ccccc3F)O[C@@H]1CO2,x,x,14[16.7 µM],0,x
CN(C)C(=O)[C@@H]1[C@@H](CO)[C@@H]2Cn3c(ccc(-c4cncnc4)c3=O)[C@@H]2N1Cc1cc(F)ccc1F,x,x,9[16.7 µM],2,x
O=C(Nc1cccnc1)c1cc(-c2ccc(Br)cc2)on1,-3,x,-84,26,50*
CO[C@@H]1CN(C)C(=O)c2cc(NS(=O)(=O)CC(F)(F)F)ccc2OC[C@@H](C)N(Cc2cccnc2)C[C@@H]1C,x,x,x,0,x
O=C(c1ccc(Cn2c(=S)[nH]c3ccc(N4CCOCC4)cc3c2=O)cc1)N1CCN(c2ccc(F)cc2)CC1,9,39,19,x,21
C=CCSc1nn2c(=O)c3ccccc3nc2s1,4,x,-239,14,52*
CCc1ccc2oc(C(=O)Nc3nonc3C)c(C)c2c1,-3,50,-181,78*,44*
CCN1CCN(c2ccc(NC(=O)c3cccc(N4CCCC4=O)c3)cc2)CC1,7,5,-7,60*,21
Cc1c(CCOC(=O)CC23CC4CC(CC(C)(C4)C2)C3)sc[n+]1CC(=O)c1ccccc1,x,-83,69*,x,-6
CC(C)c1cccc(-c2csc(C(O)c3ccco3)n2)c1 (centres undefined),1,x,-24,54*,16
Clc1cccc(-c2nc(NCCCN3CCOCC3)c3ccccc3n2)c1,-3,-2,3,-7,0
Cc1ccc(C(=O)NC(C#N)=C(Cl)Cl)cc1,x,x,-152,x,77*
COc1cccc(-c2ccc3nccn3c2)c1,2,x,-236,49*,-3
CCOc1ccc(NC(=O)NC2CCCCCCC2)cc1,0,77,-77,59*,0
c1ccc2sc(SCSc3nc4ccccc4s3)nc2c1,-5,20,-24,20,8
O=C(Nc1ccc2c(c1)OCO2)c1ccc2nc[nH]c2c1,-5,77,x,49*,x
Cc1ccc(Cc2c(-c3ccccc3)nc3cc(C)ccn23)cc1,2,x,-3,42*,1
CC1CCc2sc(C(=O)NCC3CCCO3)cc2C1 (centres undefined),x,101*,-47,20,40*
Cc1ccc(C(=O)NCCSC2CCCCC2)cc1S(=O)(=O)Nc1ccccc1,100*,-9,x,1,0
COc1cc(/C=N/N2CCOCC2)ccc1OCc1ccc(Cl)cc1,x,96*,-41,x,11
C[C@H]1CCCCO[C@H](CN(C)C(=O)NC2CCCCC2)[C@@H](C)CN([C@@H](C)CO)C(=O)c2cc(NS(=O)(=O)c3ccc(Cl)cc3)ccc2O1,7[16.7 µM],x,1[16.7 µM],2,x
CO[C@H](CN(C)C(=O)C1CC1)[C@H](C)CN(C(=O)Nc1ccc(C(F)(F)F)cc1)[C@@H](C)CO,x,x,56*[16.7 µM],0,x
O=C(/C=C/c1ccc2c(c1)OCO2)Nc1nc(-c2ccccc2)cs1,0,-13,x,17,x
O=C(NC(=S)Nc1ncc(Br)cc1Br)c1cncc(Br)c1,9,14,-72,1,-2
CC[C@@]12C(=O)N(c3cccc(F)c3)C(=O)N1[C@H](c1cccc(C)c1)[C@@H]1C(=O)N(Cc3ccccc3)C(=O)[C@@H]12,0,-4,21,4,-4
SMILES,miR122 inh,MITF TRPM1 HTS,HIV Env fusion,esBAF inh,Wnt act
O=C(Nc1cc(-c2ccccc2)cs1)c1ccco1,8,110*,-50,67*,44*
C[C@@H]1CN([C@H](C)CO)S(=O)(=O)c2ccc(-c3ccncc3)cc2O[C@@H]1CN(C)C,-2[16.7 µM],x,5[16.7 µM],1,x
CN(C)C(=O)C[C@H]1C[C@@H]2c3cc(NC(=O)Nc4ccccc4)ccc3O[C@@H]2[C@@H](CO)O1,-2[16.7 µM],x,0[16.7 µM],6,x
CCn1c(-c2ccc(Cl)cc2)n[nH]c1=S,-18,-8,61*,7,x
CCC(C)NC(=O)C1CCCN(C(=O)Nc2ccc(F)cc2)C1 (centres undefined),2,x,57*,-5,x
O=S(=O)(c1cccc(F)c1)N1CC[C@H]2[C@H](CO)Nc3ccc(-c4cccc(F)c4)cc3[C@H]21,47[16.7 µM],x,x,6,x
C[C@@]12C(=O)N(Cc3ccc(Cl)cc3)CC(=O)N1[C@H]1c3ccccc3OC[C@@H]1[C@@H]2c1ccccc1,-2,0,29,1,-8
COc1ccc(OC)c(NC(=O)c2cc3sccc3n2C)c1,-2,8,x,16,x
CC1CC1C(=O)Nc1nc2ccc(Cl)cc2s1 (centres undefined),x,5,-28,x,54*
CCOc1ccc2oc(C(=O)Nc3ccc(C)cn3)c(C)c2c1,1,x,0,85*,21
COc1ccc(CCNC(=O)C2CCC(=O)N(CCc3ccc(OC)cc3)C2)cc1 (centres undefined),7,3,-9,7,1
C[C@@H]1CN([C@@H](C)CO)C(=O)c2cc(/C=C/c3ccccc3)cnc2O[C@@H]1CN(C)C(=O)Cc1cccnc1,5[16.7 µM],x,x,-1,x
CC(=O)C1=C(C)NC(=S)NC1c1ccc(F)cc1 (centres undefined),x,x,-1,x,1
CCSc1nsc(NC(=O)Nc2ccccc2F)n1,24,14,-87,36,7
CNC[C@@H]1Oc2ncc(-c3ccc(C)cc3)cc2C(=O)N([C@@H](C)CO)C[C@@H]1C,13[16.7 µM],x,-4[16.7 µM],-3,x
CCOC(=O)c1ccc2[nH]c3c(c2c1)CCCC3,-6,63,-22,66*,20
O=C(NC(=S)Nc1ccc2[nH]ncc2c1)c1ccccc1,x,41,x,66*,x
CNC(=O)Nc1ccc2nc(C)sc2c1,x,1,-29,x,x
CC1(C(=O)Nc2ccc3c(c2)OCO3)CCN1Cc1csc2ccccc12 (centres undefined),-1,x,63*,7,-3
O=C(NCc1ccco1)c1ccccc1-c1nc(-c2ccccc2)no1,11,-1,x,-5,1
O=C(Nc1ccccc1F)N[C@H]1CC[C@@H](CC(=O)N2CCCCC2)O[C@@H]1CO,x,x,-5[16.7 µM],-1,x
Cc1ccc(-n2cc(-c3ccccc3)[nH]c2=O)cc1F,4,113*,x,50*,0
CCS(=O)(=O)N1CCCCN2[C@H](CO)[C@H](c3ccc(-c4cccc(C#N)c4)cc3)[C@H]2C1,2[16.7 µM],x,x,x,x
CCc1ccc(-c2cc(C(=O)NCc3ccccn3)c3ccccc3n2)cc1,148*,36,-30,u,-1

# Screening results from PubChem.
